Measured values: PubChem BioAssay (EPA / NIEHS)
Values joined by “and” are separate entries in the source; they are usually repeats but may differ in a detail not shown here. Equal values may be shown once. More than one record can exist for a structure, and the calls need not agree. Active and inactive are the calls of the source. Rule for the calls: active = hit-call score of the fitted dose curve at least 0.9, where 1 is the maximum; inactive = score below 0.9.

Assays:
[1] = ATG_CRE_CIS: Attagene CIS-FACTORIAL HepG2 Assay for human cAMP Responsive Element (CRE) binding protein 3 (AID 2282926); details: HepG2 CRE cis-reporter, Attagene multiplexed mRNA; actives raise or lower the signal
In short: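 HepG2 cells transiently transfected with cis-element-driven multiple reporter transcription units; CRE reporter mRNA measured 24 h after dosing by RT-PCR, 6-FAM labelling, HpaI digestion and capillary electrophoresis. Bidirectional fit versus DMSO baseline.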

[2] = target: CCAAT/enhancer-binding protein beta (Homo sapiens) (UniProt P17676); assay: ATG_C_EBP_CIS: Attagene CIS-FACTORIAL HepG2 Assay for human CCAAT/Enhancer Binding Protein (C/EBP) beta (AID 2282927); details: HepG2 Attagene cis-factorial transcription factor reporter; actives raise or lower the signal
Chain of CCAAT/enhancer-binding protein beta (Homo sapiens) (P17676 whole entry, looked up): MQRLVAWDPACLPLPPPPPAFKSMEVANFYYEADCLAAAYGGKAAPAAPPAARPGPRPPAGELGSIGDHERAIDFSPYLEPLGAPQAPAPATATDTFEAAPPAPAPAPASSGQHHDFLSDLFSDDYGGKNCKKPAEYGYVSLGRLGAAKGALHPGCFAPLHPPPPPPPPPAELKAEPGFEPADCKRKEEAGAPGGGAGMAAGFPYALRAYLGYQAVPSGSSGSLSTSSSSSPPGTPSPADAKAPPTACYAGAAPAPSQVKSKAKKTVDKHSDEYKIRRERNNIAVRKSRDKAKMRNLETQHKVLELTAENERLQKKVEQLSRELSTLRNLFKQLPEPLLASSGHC
In short: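 Transiently transfected HepG2 (MRTU library, endogenous TF-driven promoters); 24 h dosing; total RNA → oligo(dT) RT → PCR → 6-FAM primer extension → HpaI digest → CE; fit bidirectionally vs DMSO.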

[3] = ATG_CMV_CIS: Attagene CIS-FACTORIAL HepG2 Assay for human CMV (Internal Marker) (AID 2282928); details: HepG2 CMV promoter reporter, transcription factor profiling; actives raise or lower the signal;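 note: endpoint acts as a background internal control marker rather than a target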
In short: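 CMV internal-marker background readout in transiently transfected HepG2 cells bearing cis-regulated reporter units. Reporter mRNA is measured 24 h after dosing by RT-PCR and capillary electrophoresis, with bidirectional fitting against DMSO.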

[4] = ATG_DR4_LXR_CIS: Attagene CIS-FACTORIAL HepG2 Assay for human Liver X Receptor (LXR), DR4 submotif (AID 2282929); details: HepG2 Attagene DR4 cis-reporter, mRNA transcription; actives raise or lower the signal
In short: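 HepG2 cells transiently transfected with cis-promoter-driven multiplexed reporter units (DR4 element) were dosed for 24 h. Reporter mRNA was quantified by RT-PCR, fluorescent primer extension, HpaI digestion and capillary electrophoresis; bidirectional fitting versus DMSO baseline.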

[5] = target: Aryl hydrocarbon receptor (Homo sapiens) (UniProt P35869); assay: ATG_Ahr_CIS: Attagene CIS-FACTORIAL HepG2 Assay for human Aryl Hydrocarbon Receptor (Ahr) (AID 2282930); details: HepG2 AhR cis-factorial reporter transcription; actives raise or lower the signal
Chain of Aryl hydrocarbon receptor (Homo sapiens) (P35869 whole entry, looked up): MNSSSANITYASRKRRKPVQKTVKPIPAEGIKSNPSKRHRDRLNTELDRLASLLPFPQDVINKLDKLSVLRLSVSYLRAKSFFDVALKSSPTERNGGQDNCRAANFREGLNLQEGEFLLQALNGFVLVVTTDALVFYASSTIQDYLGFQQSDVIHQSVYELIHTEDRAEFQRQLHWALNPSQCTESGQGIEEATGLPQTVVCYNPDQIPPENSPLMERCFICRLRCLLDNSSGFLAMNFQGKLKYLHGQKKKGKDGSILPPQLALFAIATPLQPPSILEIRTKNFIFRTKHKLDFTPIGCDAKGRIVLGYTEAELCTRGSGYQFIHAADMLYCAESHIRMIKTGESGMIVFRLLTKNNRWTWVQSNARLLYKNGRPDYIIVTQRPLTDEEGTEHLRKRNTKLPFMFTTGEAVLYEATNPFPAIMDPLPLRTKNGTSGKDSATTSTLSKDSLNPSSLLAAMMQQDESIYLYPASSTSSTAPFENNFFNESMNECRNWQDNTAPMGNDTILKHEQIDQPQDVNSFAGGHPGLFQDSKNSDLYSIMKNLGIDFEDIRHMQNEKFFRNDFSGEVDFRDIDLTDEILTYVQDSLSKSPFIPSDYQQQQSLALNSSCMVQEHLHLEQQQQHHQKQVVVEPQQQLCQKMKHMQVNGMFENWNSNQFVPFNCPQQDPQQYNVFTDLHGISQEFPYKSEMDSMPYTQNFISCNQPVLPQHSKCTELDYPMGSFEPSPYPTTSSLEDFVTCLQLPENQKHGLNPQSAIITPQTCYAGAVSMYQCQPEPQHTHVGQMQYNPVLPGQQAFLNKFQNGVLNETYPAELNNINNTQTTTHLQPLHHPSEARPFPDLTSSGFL
In short: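 Read-out: reporter mRNA quantified by RT-PCR with fluorescent primer extension and capillary electrophoresis. Human HepG2 liver cells carried transfected cis-promoter reporter units and were exposed to chemical for 24 h; gain or loss fitted relative to DMSO.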

[6] = ATG_AP_1_CIS: Attagene CIS-FACTORIAL HepG2 Assay for human Activator Protein 1 (AP-1) (AID 2282931); details: HepG2 Attagene cis-factorial AP-1 reporter mRNA; actives raise or lower the signal
In short: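 HepG2 cells transiently transfected with cis-element-driven multiplex reporter units; 24 h compound exposure. Reporter mRNA quantified by RT-PCR, FAM-labelled fragments resolved by capillary electrophoresis; bidirectional fit versus DMSO baseline.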

[7] = ATG_AP_2_CIS: Attagene CIS-FACTORIAL HepG2 Assay for human Activator Protein 2 (AP-2) (AID 2282932); details: HepG2 AP-2 cis-reporter, Attagene transcription factor profiling; actives raise or lower the signal
In short: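 HepG2 cells transiently transfected with cis-element reporter units and exposed for 24 h. Reporter mRNA measured by RT-PCR, FAM labelling, HpaI digestion and capillary electrophoresis. Changes in either direction fitted relative to DMSO.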

[8] = ATG_BRE_CIS: Attagene CIS-FACTORIAL HepG2 Assay for human Bone Morphogenetic Protein (BMP) Response Element (BRE) (AID 2282933); details: HepG2 BMP response element reporter, Attagene transcription factor profiling; actives raise or lower the signal
In short: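 Endogenous transcription factor activity at a BMP response element was monitored in transfected HepG2 cells 24 h after dosing. Fluorescent RT-PCR products were resolved by capillary electrophoresis, and activity was fitted in both directions versus DMSO.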

[9] = target: Retinoic acid receptor alpha (Homo sapiens) (UniProt P10276); assay: ATG_DR5_RAR_CIS: Attagene CIS-FACTORIAL HepG2 Assay for human Retinoic Acid Receptor Alpha (RARE), DR5 submotif (AID 2282934); details: HepG2 Attagene cis-factorial RARE DR5 reporter, mRNA; actives raise or lower the signal
Chain of Retinoic acid receptor alpha (Homo sapiens) (P10276 whole entry, looked up): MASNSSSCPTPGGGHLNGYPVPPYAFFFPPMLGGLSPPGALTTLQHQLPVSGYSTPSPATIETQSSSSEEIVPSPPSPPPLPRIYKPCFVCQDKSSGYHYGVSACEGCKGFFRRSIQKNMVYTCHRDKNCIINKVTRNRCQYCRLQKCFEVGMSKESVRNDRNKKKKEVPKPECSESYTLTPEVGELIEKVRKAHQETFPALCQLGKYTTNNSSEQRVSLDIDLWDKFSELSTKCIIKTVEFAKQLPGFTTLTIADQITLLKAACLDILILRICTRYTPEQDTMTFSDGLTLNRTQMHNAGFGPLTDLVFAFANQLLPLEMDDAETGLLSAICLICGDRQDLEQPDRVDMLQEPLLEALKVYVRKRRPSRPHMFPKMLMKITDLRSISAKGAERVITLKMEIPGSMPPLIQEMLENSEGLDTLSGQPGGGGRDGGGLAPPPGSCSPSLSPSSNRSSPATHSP
In short: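 Read-out: DR5-driven reporter transcript measured by RT-PCR, 6-FAM primer extension, HpaI digest and capillary electrophoresis. Human HepG2 liver cells carry transiently transfected cis-element reporter constructs; dosing lasts 24 h. Gain or loss of signal fitted against DMSO baseline.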

[10] = target: Transcription factor E2F1 (Homo sapiens) (UniProt Q01094); assay: ATG_E2F_CIS: Attagene CIS-FACTORIAL HepG2 Assay for human E2F Transcription Factor 1 (AID 2282935); details: HepG2 Attagene cis-reporter, E2F reporter RNA transcripts; actives raise or lower the signal
Chain of Transcription factor E2F1 (Homo sapiens) (Q01094 whole entry, looked up): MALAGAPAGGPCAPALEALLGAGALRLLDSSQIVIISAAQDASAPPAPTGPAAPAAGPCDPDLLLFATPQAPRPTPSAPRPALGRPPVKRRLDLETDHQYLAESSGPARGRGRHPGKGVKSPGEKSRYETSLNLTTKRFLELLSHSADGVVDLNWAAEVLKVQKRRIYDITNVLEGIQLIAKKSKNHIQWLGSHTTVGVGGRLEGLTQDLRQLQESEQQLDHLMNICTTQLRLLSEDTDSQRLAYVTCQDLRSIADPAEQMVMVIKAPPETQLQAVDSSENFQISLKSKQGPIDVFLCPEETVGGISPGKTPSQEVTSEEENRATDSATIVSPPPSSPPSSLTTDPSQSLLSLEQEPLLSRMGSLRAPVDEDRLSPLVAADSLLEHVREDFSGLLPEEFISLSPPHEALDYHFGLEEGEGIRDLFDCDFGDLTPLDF
In short: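 Endogenous E2F1 activity read through cis-promoter reporter units transfected into HepG2. After 24 h compound treatment, reporter mRNA measured by RT-PCR, HpaI digestion and capillary electrophoresis. Bidirectional fit versus DMSO.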

[11] = ATG_E_Box_CIS: Attagene CIS-FACTORIAL HepG2 Assay for human Enhancer Box (E-box) (AID 2282936); details: HepG2 E-box cis-reporter transcription, actives raise or lower the signal
In short: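 HepG2 cells transiently transfected with multiplexed cis-element reporter units, dosed 24 h; reporter mRNA quantified by RT-PCR, 6-FAM labelling, HpaI digestion and capillary electrophoresis. E-box (USF1) signal fitted bidirectionally vs DMSO.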

[12] = ATG_M_61_CIS: Attagene CIS-FACTORIAL HepG2 Assay for M61 Transcription Factor (Internal Marker) (AID 2282937); details: HepG2 Attagene CIS-FACTORIAL M61 internal marker reporter; actives raise or lower the signal
In short: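 HepG2 cells transiently transfected with cis-element-driven multiple reporter transcription units, dosed for 24 h. Reporter mRNA measured by RT-PCR, 6-FAM primer-extension labelling, HpaI digestion and capillary electrophoresis; bidirectional fit versus DMSO baseline.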

[13] = ATG_EGR_CIS: Attagene CIS-FACTORIAL HepG2 Assay for human Early Growth Response 1 (EGR1) (AID 2282938); details: HepG2 Attagene CIS-FACTORIAL EGR reporter mRNA; actives raise or lower the signal
In short: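 HepG2 cells transiently transfected with cis-promoter-driven multiplexed reporter transcription units; reporter mRNA measured 24 h after compound dosing by RT-PCR, 6-FAM primer extension, HpaI digestion and capillary electrophoresis. Bidirectional fit versus DMSO baseline.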

[14] = ATG_M_19_CIS: Attagene CIS-FACTORIAL HepG2 Assay for M19 Transcription Factor (Internal Marker) (AID 2282939); details: HepG2 Attagene CIS-FACTORIAL M19 internal marker reporter; actives raise or lower the signal
In short: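 Background-control endpoint from a multiplexed HepG2 reporter panel. Cells carrying cis-regulated reporter constructs are treated 24 h, then reporter transcripts are amplified, fluorescently labelled and sized by capillary electrophoresis. DMSO defines baseline.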

[15] = ATG_ERE_CIS: Attagene CIS-FACTORIAL HepG2 Assay for Estrogen Response Element (ERE) (AID 2282940); details: HepG2 ERE cis-reporter, Attagene RNA transcript; actives raise or lower the signal
In short: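 Cells used were human hepatoma HepG2, transfected with multiple reporter transcription units under cis-regulatory promoters. Reporter mRNA, read 24 h post-dosing via fluorescent RT-PCR products on capillary electrophoresis, was fitted bidirectionally relative to DMSO.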

[16] = ATG_Ets_CIS: Attagene CIS-FACTORIAL HepG2 Assay for human Erythroblast Transformation Specific (ETS) (AID 2282941); details: HepG2 ETS cis-reporter transcription, actives raise or lower the signal
In short: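 HepG2 cells transfected with multiple cis-regulated reporter units measuring endogenous ETS-driven transcription, 24 h after dosing. Reporter mRNA quantified by RT-PCR with capillary electrophoresis; bidirectional fit relative to DMSO.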

[17] = target: Hepatocyte nuclear factor 3-beta (Homo sapiens) (UniProt Q9Y261); assay: ATG_FoxA2_CIS: Attagene CIS-FACTORIAL HepG2 Assay for human Forkhead box A2 (FOXA2) (AID 2282942); details: HepG2 cis-reporter transcription factor activity, 24 h; actives raise or lower the signal
Chain of Hepatocyte nuclear factor 3-beta (Homo sapiens) (Q9Y261 whole entry, looked up): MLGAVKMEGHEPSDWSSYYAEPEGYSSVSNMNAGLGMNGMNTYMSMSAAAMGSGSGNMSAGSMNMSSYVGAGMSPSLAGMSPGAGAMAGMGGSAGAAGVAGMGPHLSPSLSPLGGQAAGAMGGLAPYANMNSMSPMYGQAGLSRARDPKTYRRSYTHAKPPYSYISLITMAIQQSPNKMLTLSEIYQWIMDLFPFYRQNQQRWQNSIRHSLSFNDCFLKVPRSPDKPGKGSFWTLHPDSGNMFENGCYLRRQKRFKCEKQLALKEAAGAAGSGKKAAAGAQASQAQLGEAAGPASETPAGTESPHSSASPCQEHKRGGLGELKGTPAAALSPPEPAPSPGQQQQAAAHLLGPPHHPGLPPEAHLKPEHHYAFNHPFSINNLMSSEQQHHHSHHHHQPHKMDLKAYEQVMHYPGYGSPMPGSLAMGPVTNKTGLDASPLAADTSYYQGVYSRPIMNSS
In short: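 HepG2 cells transiently transfected with multiple cis-regulated reporter transcription units, dosed for 24 h. Reporter mRNA measured by RT-PCR, 6-FAM labelling, HpaI digestion and capillary electrophoresis; bidirectional fitting against DMSO baseline.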

[18] = ATG_GLI_CIS: Attagene CIS-FACTORIAL HepG2 Assay for human Zinc Finger Protein GLI1 (AID 2282945); details: HepG2, Attagene cis-factorial reporter mRNA, GLI element; actives raise or lower the signal
In short: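 Transiently transfected HepG2 cells report endogenous transcription factor activity via cis-element-driven reporter units. After 24 h compound exposure, reporter mRNA was measured by RT-PCR with capillary electrophoresis; bidirectional fitting against DMSO baseline.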

[19] = ATG_FoxO_CIS: Attagene CIS-FACTORIAL HepG2 Assay for human Forkhead box O (FoxO) (AID 2282943); details: HepG2 Attagene cis-reporter, FoxO element, mRNA; actives raise or lower the signal
In short: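 Read-out: fluorescence of 6-FAM-labelled reporter cDNA fragments resolved by capillary electrophoresis. Transiently transfected HepG2 cells were dosed for 24 h; activity fitted in both directions relative to DMSO controls.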

[20] = ATG_GATA_CIS: Attagene CIS-FACTORIAL HepG2 Assay for human GATA Binding Protein (AID 2282944); details: HepG2 GATA cis-element reporter, Attagene multiplex mRNA; actives raise or lower the signal
In short: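 Endogenous transcription factor activity was captured through cis-promoter-driven reporters in transfected HepG2 cells. After 24 h exposure, reporter transcripts were quantified by RT-PCR with fluorescent capillary electrophoresis, and responses fitted both directions against DMSO.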

Measured: AC50

O=C(O)Cn1c(=O)n(Cc2ccc(Br)cc2F)c(=O)c2ccc(Cl)cc21
not listed: [19] | [20]
inactive: all other assays above

Clc1cc(Cl)c2c(c1)N=C1CCCCCN1C2
active: [4] 78.1 µM | [11] 50 µM
inactive: all other assays above

O=C(O)Cc1cc(I)c(Oc2ccc(O)c(I)c2)c(I)c1
active: [6] 160 µM and 100 µM and 74.8 µM | [8] 89 µM
inactive: [1] | [2] | [3] | [4] | [5] | [6] | [8] | [9] | [10] | [11] | [12] | [13] | [14] | [16] | [17] | [19] | [20] | [18]

Cc1cn([C@H]2C[C@H](N=[N+]=[N-])[C@@H](CO)O2)c(=O)[nH]c1=O
active: [3] 27.4 µM
not listed: [7] | [19]
inactive: all other assays above

CCCC(=O)OCCC(C)C
active: [16] 26.8 µM
not listed: [19] | [20]
inactive: all other assays above

O=C(OCCCCCCOC(=O)c1ccccc1)c1ccccc1
not listed: [20]
inactive: all other assays above
